These results are taken from the supplement of paper PMC10105736.

A number with no mark means an inactive call.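 How the source made its calls: active = MAPPIT score above the 99th percentile of random reference set scores in the same batch; inactive = at or below it.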

What all share (assay): MAPPIT interaction score (arbitrary units); higher = stronger binary interaction signal, active = hit call of the paper
One test has as its target CG10483. The note with it: MAPPIT configuration: N-N; pair source set: DPIM.
Another test deals with CG4847. The note with it: MAPPIT configuration: N-N; pair source set: DPIM.
The next test addresses twin. The note with it: MAPPIT configuration: N-N; pair source set: DPIM.
The next test has as its target CG10510. The note with it: MAPPIT configuration: N-N; pair source set: Finley_Y2H.
In a further test the target is CG31111. The note with it: MAPPIT configuration: N-N; pair source set: DPIM.
The target of a further test is CkIIbeta.
The target of another test is Pkc98E. Particulars: MAPPIT configuration: N-N; pair source set: Finley_Y2H.
The next test concerns the target CG10444. Particulars: MAPPIT configuration: N-C; pair source set: screen_3.
Another test has as its target CG10465. Particulars: MAPPIT configuration: N-N; pair source set: Curagen_high_conf.
The next test deals with CG10616. Particulars: MAPPIT configuration: N-N; pair source set: Finley_Y2H.
For a further test, the target named is CG10336. The note with it: MAPPIT configuration: N-C; pair source set: screen_3.
The target in the next test is Gint3. Particulars: MAPPIT configuration: N-N; pair source set: Lit-BM-16.
In the next test the target is ZnT63C. Particulars: MAPPIT configuration: N-N; pair source set: DPIM.
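Further: HEK293T cells with Epo stimulation, STAT-responsive firefly luciferase reporter, fold induction versus unstimulated cells divided by the larger fold induction of two negative controls lacking either bait or prey.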

B1: CG1785 (protein)
chain: MTAVEPATKKKRISKKNKSAWRKTDIQDVEQFLEDQRQEERVGTFADKQDEDLFVVDSSLPKTKATVLSVKQKRKLNAKKPMRSYQALENTSKVQDPIAKRNHVRQKKNGRNIELEVCNPTKPRHRQANSDRAQYYVKLEQRLADKKNKKLDVEKDIWQEVDFRDEIPGLKDEKGWISRELALHTAGNIGKKVVKTHASLHHKTTKAKKFELPHPGMSYNPAPEDHQALIDQVVEREEGIIKKEQHLKRVTTSMFSKVTPEERDRRRLNEMSQGMDEEEGSELDEDVQTNGKKKEDDDEKPYHTINAPVENKKKSKQARRNELKQKELARQTELKRKLKQQTADLIRIKSIRHELDDEEEDLNDLKKRRKQRAEKAKFEPKRLGRHKFEEPDLDVNLPEDIAGNLRNVKTESSLLKDRFHTLQRNNMLPTTKLVSRKKSKVKRFERNSHKEPGVSYNDLKERRRAAAAAAKATANIKI
As to B1, the MAPPIT interaction score was 0.068 in the test with CG10483, 0.0294 with CG4847 and -0.15 in the test with twin.

B2: CkIIalpha (protein)
chain: MTLPSAARVYTDVNAHKPDEYWDYENYVVDWGNQDDYQLVRKLGRGKYSEVFEAINITTTEKCVVKILKPVKKKKIKREIKILENLRGGTNIITLLAVVKDPVSRTPALIFEHVNNTDFKQLYQTLTDYEIRYYLFELLKALDYCHSMGIMHRDVKPHNVMIDHENRKLRLIDWGLAEFYHPGQEYNVRVASRYFKGPELLVDYQMYDYSLDMWSLGCMLASMIFRKEPFFHGHDNYDQLVRIAKVLGTEELYAYLDKYNIDLDPRFHDILQRHSRKRWERFVHSDNQHLVSPEALDFLDKLLRYDHVDRLTAREAMAHPYFLPIVNGQMNPNNQQ
As for B2, the MAPPIT interaction score with CG10510 is 0.0158; with CG31111, 0.429; with CkIIbeta (MAPPIT configuration: N-C, pair source set: Lit-BM-16), 3.22; with CkIIbeta (MAPPIT configuration: N-N, pair source set: Lit-BM-16), 4.3 (active); with CkIIbeta (MAPPIT configuration: N-N, pair source set: screen_1), 4.3 (active); with Pkc98E, 0.257.

B3: IM18 (protein)
chain: MKLIALCCLLLLGLLGFLAAPGVASPSRHTGPGNGSGSGAGSGNPFRSPSSQQRPLYYDAPIGKPSKTMYA
Turning to B3, the MAPPIT interaction score with CG10444 is 0.79.

B4: AnxB11 (protein)
chain: MYPFGSGMPSHPPTSTNHHEPPRAPFGAGWVPPMQQNSPYPPPSQPHPHSQPSSQMHPQQHQQYPGGAPAPYPPMSAPYPSAAPSYPPYPTSNPYPAQYAPPAHNHYQQPSVSNSPYPADRGYTPAMTAGYDAGYGYGNGQGHGQGHGHGQGHGHGHGQGHEYGHGYGQGYGHGQGHGNGQGHAHRSLPAHREGTPTVVPAANFDAVKDAHDLRKAMKGFGTDEDALINIICRRSNEQRQEIQRQFKTHFGKDLIEDIKSETSGNFEKLLVGLLRPIVDYYCAELNDAMAGLGTDEEVLIEILCTLSNMEINTIKNQYLRLYGAHLESELKSETSGNFKRLLTSLCTAARDESGRVDPVAAKNDARELLKAGELRVGTDESMFNMILCQRNYQQLKLIFQEYEGMTGHSLEKAIKKEFSGDVMEGLIAIYRCVTNKAEYFASRLHKAMAGIGTNDTQLIRVIITRSEIDMTDIKVAFERLYGKSLKSWIKGDTSGHYKHALYALVGEQRSS
Turning to B4, the MAPPIT interaction score with CG10465 is 0.12.

B5: wbl (protein)
chain: MMHILVTLLLVAIHSIPTTWAVTCTGCVDLDELSFEKTVERFPYSVVKFDIAYPYGEKHEAFTAFSKSAHKATKDLLIATVGVKDYGELENKALGDRYKVDDKNFPSIFLFKGNADEYVQLPSHVDVTLDNLKAFVSANTPLYIGRDGCIKEFNEVLKNYANIPDAEQLKLIEKLQAKQEQLTDPEQQQNARAYLIYMRKIHEVGYDFLEEETKRLLRLKAGKVTEAKKEELLRKLNILEVFRVHKVTKTAPEKEEL
As to B5, in the test with CG10616, the MAPPIT interaction score is -0.151.

B6: TER94 (protein)
chain: MADSKGEDLATAILKRKDRPNRLIVEEAQNDDNSVVSLSQAKMDELQLFRGDTVILKGKRRKETVCIVLSDDTCPDEKIRMNRVVRNNLCVHLSDVVSVQSCPDVKYGKRVRILPIDESTEGVTGNLFEIYLKPYFLEAYRPIHMGDNFIVRAAMRPIEFKVVLTDPEPYCIVAPETVIFCDGDPIKREEEEESLNAVGYDDIGGCRKQLAQIKEMVELPLRHPSLFKAIGVKPPRGILMYGPPGTGKTLIARAVANETGAFFFLINGPEIMSKLAGESESNLRKAFEEAEKNSPAIIFIDEIDAIAPKRDKTHGEVERRIVSQLLTLMDGMKKSSHLIVMAATNRPNSIDPALRRFGRFDREIDIGIPDATGRLEVLRIHTKNMKLHDDVDLEQIAAESHGHVGADLASLCSEAALQQIREKMDLIDLEDDKIDAEVLASLAVTMENFRYAMTKSSPSALRETVVEVPNTTWTDIGGLESVKKELQELVQYPVEHPDKFLKFGMQPSRGVLFYGPPGCGKTLLAKAIANECQANFISVKGPELLTMWFGESEANVRDIFDKARSAAPCVLFFDELDSIAKARGGNVGDAGGAADRVINQILTEMDGMGAKKNVFIIGATNRPDIIDPAILRPGRLDQLIYIPLPDDKSREAILKANLRKSPLAKEVDLTYIAKVTQGFSGADLTEICQRACKLAIRQAIEAEIRREKERAENQNSAMDMDEDDPVPEITSAHFEEAMKFARRSVSDNDIRKYEMFAQTLQQSRGFGQNFRFPGQTGNTSGSGNNLPVNSPGDNGDDDLYS
B6: the MAPPIT interaction score is 2.12 with CG10336, 1.48 with Gint3 and -0.374 in the test with ZnT63C.
